An excerpt weighted towards active compounds, which were near 6.9% of everything screened.
MPTP inh: mitochondrial permeability transition pore inhibitors, primary screen, biochemical, isolated mouse mitochondria, absorbance; Ca2+ swelling absorbance, 30 min; 360,000 tested, 1.4% active; inhibition, % at 10 µM;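 active = inhibition of 50% or more, scaled per plate between neutral and stimulator controls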
Beta apoptosis: inhibitors of cytokine-induced beta cell apoptosis, primary screen, luminescence. AID 435005, 2010. protection from apoptosis, % (concentration not given with the values). INS-1E cytokine-induced death, ATP luminescence, 48 h; percent of positive-control rescue, neutral wells zero. 300,000 tested, 0.8% active;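 active = Every replicate reaches about 75%, or at least half do and their mean reaches it too, limit read from the data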;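 note: higher means more ATP so stronger rescue from cytokine killing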
GRIN3A LBD mod: binders of NR3A ligand-binding domain, primary screen, biophysical, differential scanning fluorimetry, uHTS; NR3A LBD differential scanning fluorimetry, Tm shift; 0% = protein alone, 100% = glycine-bound protein; Tm shift relative to glycine control, % at 25 µM; 340,000 tested, 2.5% active; AID 1259313, 2017;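 active = melting temperature shift of at least 10% of the positive control shift, at one fixed dose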
SKKanGAS inh: S. pyogenes SKKanGAS growth inhibitors in kanamycin, primary screen, streptokinase expression inhibitor project, SKKanGAS strain, BacTiter-Glo luminescence | 6 h | inhibition, % at 7.5 µM | 300,000 tested, 1.3% active;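 active = mean replicate score, as percent of positive control median, at least 50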;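 note: strain carries kanamycin resistance gene driven by streptokinase promoter and grows in 40 µg/ml kanamycin; loss of luminescence reflects streptokinase promoter inhibition or plain growth inhibition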
CSC inhib: cancer stem cell viability inhibitors, primary screen, luminescence | AID 2717, 2010 | cancer stem cell-like cells viability | 300,000 tested, 1.1% active | inhibition, % at 7.5 µM; in the data active = inhibition above about 75%; tested in HMLE shEcad cells
Mdm2-MdmX inh: inhibitors of human Mdm2-MdmX association, primary screen, cell-based, luminescence, split luciferase, SaOS-2, uHTS; SaOS-2 split-luciferase Mdm2/MdmX complementation; inhibition, % at 8 µM; 330,000 tested, 3% active; AID 485346, 2010;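 active = inhibition of at least 50% at 8 µM in the primary screen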
Target sequence (O15151 whole entry, looked up): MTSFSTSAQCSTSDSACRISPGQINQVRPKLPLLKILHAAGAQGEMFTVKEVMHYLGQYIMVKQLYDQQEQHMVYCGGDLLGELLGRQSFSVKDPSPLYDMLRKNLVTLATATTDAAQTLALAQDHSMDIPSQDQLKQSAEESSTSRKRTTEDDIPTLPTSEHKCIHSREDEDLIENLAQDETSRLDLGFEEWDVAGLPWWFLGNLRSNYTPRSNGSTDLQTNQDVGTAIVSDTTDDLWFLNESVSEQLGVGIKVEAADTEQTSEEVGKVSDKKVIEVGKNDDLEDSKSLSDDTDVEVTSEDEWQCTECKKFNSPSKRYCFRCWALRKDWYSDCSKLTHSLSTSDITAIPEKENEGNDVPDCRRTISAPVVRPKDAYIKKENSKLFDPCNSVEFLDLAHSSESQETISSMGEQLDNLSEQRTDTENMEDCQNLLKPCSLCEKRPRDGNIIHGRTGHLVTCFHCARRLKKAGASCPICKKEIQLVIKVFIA
Target sequence (Q00987 whole entry, looked up): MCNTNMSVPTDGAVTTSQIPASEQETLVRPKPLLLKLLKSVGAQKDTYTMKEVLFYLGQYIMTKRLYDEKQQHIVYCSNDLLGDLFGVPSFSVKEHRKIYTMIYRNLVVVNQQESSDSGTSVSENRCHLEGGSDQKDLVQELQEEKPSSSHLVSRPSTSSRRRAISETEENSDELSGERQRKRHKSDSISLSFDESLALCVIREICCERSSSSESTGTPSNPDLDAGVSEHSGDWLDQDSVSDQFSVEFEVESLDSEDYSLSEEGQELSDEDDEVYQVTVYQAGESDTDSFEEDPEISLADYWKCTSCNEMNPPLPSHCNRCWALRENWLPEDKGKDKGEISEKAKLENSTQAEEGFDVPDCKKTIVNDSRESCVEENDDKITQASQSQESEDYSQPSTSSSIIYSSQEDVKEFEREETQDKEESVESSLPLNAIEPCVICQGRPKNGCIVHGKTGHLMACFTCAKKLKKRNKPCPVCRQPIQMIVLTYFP
MPTP counter: fluorescence retest of MPTP screen hits in isolated mitochondria, single concentration; membrane potential, Rhodamine 123 fluorescence; inhibition, % at 10 µM; 5,000 tested, 78% active; shares compounds with MPTP inh; in the data active = inhibition above about 22%
MPTP abs DR: mitochondrial permeability transition pore inhibitors, dose response, biochemical, absorbance, uHTS hits; 780 tested, 58% active; isolated mitochondria swelling; IC50, µM; shares compounds with MPTP inh; in the data active = IC50 below about 20 µM
MPTP counter DR: fluorescent counter-screen in isolated mitochondria, dose response, counter-screen for MPTP inhibitor project, biochemical, fluorescence, uHTS hits; shares compounds with MPTP inh; isolated mitochondria counterscreen, fluorescence read-out; IC50, µM; 780 tested, 49% active; AID 651564, 2012; in the data active = IC50 below about 80 µM
Large screens that a line does not name were inactive (follow-up assays come after a bar, where shown).

Cc1cc(=O)[nH]c(SCC(=O)c2ccc3c(c2)NC(=O)CO3)n1	none
O=C(NC1CCCC1)C(c1ccccn1)N(Cc1ccc(F)cc1)C(=O)c1csnn1 (centres undefined)	none
CC(NC(=O)Nc1ccc(Br)cc1)C(C)(C)C (centres undefined)	MPTP inh 78 | MPTP counter 93
O=C(N/N=C/c1ccc(N2CCCCC2)o1)c1ccccc1[N+](=O)[O-]	none
Cc1ccc2[nH]c3c(N4CCc5ccccc5C4)ncnc3c2c1	MPTP inh 106, Beta apoptosis 101 | MPTP counter 93
S=C(NCCSCc1ccc(Cl)cc1)Nc1ccccc1	MPTP inh 68, GRIN3A LBD mod 12 | MPTP counter 97
O=S(=O)(Nc1ccccc1O)c1ccc(-c2ccccc2)cc1	MPTP inh 84 | MPTP counter 90
N#Cc1cccc(S(=O)(=O)NCc2nnc3ccccn23)c1	none (no result: SKKanGAS inh, CSC inhib)
COC(=O)[C@@]12C[C@@H](CC(=O)NCc3cccs3)C(=O)N(Cc3ccco3)C1=CCC(C)(C)C2	none (no result: Beta apoptosis, GRIN3A LBD mod, SKKanGAS inh, CSC inhib, Mdm2-MdmX inh)
CN(C)c1ccc(NC(=O)Nc2csc3ccccc23)cc1	MPTP inh 52, GRIN3A LBD mod 18 | MPTP counter 54
Fc1ccc(NC(=S)NCCc2ccccc2)c(F)c1F	MPTP inh 77 | MPTP counter 92
CN(C)CCCN(C(=O)c1ccc(Br)s1)c1nc2cc3c(cc2s1)OCCO3	MPTP inh 76 (no result: Beta apoptosis) | MPTP counter inactive
Fc1cc(F)c(F)c(SCn2cc(Br)cn2)c1F	none (no result: Beta apoptosis, SKKanGAS inh, CSC inhib)
Cc1sc2ncnc(N3CCN(S(=O)(=O)c4ccccc4)CC3)c2c1C	MPTP inh 94, Beta apoptosis 99 (no result: SKKanGAS inh, CSC inhib) | MPTP counter 89
CCC(CC)C(=O)Nc1cc([N+](=O)[O-])ccc1F	none
CCCOc1ccc(CSCCNC(=S)Nc2ccccc2)cc1	MPTP inh 95, CSC inhib 77 | MPTP counter 94
C[C@H]1CN([C@@H](C)CO)C(=O)CCCn2nncc2CO[C@@H]1CN(C)Cc1ccccc1	none (no result: Beta apoptosis, GRIN3A LBD mod, SKKanGAS inh, CSC inhib, Mdm2-MdmX inh)
Oc1ccc(C[C@@H]2CNCCN2CCc2cc(C(F)(F)F)cc(C(F)(F)F)c2)cc1	MPTP inh 94 | MPTP counter inactive | MPTP abs DR 4.3 | MPTP counter DR inactive
O=S1(=O)CC2SC(=S)N(c3ccccc3)C2C1 (centres undefined)	none
N#Cc1c(-c2cccs2)nc(SCc2ccc(Cl)cc2)[nH]c1=O	MPTP inh 96 (no result: Beta apoptosis, CSC inhib) | MPTP counter 71
Cc1cc([N+](=O)[O-])ccc1NC(=O)Nc1ccccc1F	MPTP inh 93 | MPTP counter 92
S=C(NCCC(c1ccccc1)c1ccccc1)Nc1ccc(Cl)cc1	MPTP inh 93, GRIN3A LBD mod 15, SKKanGAS inh 117 | MPTP counter 75
COc1ccc(N=Cc2cc(Cc3ccccc3Cl)cc([N+](=O)[O-])c2O)cc1OC	MPTP inh 62 (no result: CSC inhib) | MPTP counter inactive
Cc1cc(Cl)ccc1OCC(=O)Nc1ccccc1NS(=O)(=O)c1cccs1	MPTP inh 52, GRIN3A LBD mod 14 | MPTP counter 78
COC(=O)[C@]1(Cc2ccccc2)N[C@H](c2ccc(-c3cccc(Cl)c3)c(OC)c2)[C@@H]2C(=O)N(C)C(=O)[C@@H]21	none (no result: Beta apoptosis, SKKanGAS inh, CSC inhib, Mdm2-MdmX inh)
O=C(COc1ccc(Cl)cc1Cl)Nc1ccccc1NS(=O)(=O)c1cccs1	MPTP inh 66 | MPTP counter 79
O=C(c1cc2cc(F)ccc2[nH]1)N1CCCC(Nc2ccc(F)cc2)C1 (centres undefined)	none
CC(C)(CNC(=S)NCCc1ccccc1)CNC(=S)NCCc1ccccc1	MPTP inh 80, GRIN3A LBD mod 14 (no result: Beta apoptosis, CSC inhib, Mdm2-MdmX inh) | MPTP counter 85
Cc1ccc(/C(N)=N/OC(=O)C(C)c2ccc([N+](=O)[O-])cc2)cc1 (centres undefined)	none
CCCn1c(C(O)c2cc(OC)c(OC)c(OC)c2)nc2ccccc21 (centres undefined)	none
O=C(Nc1ccc(N2CCCCC2)c(S(=O)(=O)Nc2ccccc2Cl)c1)c1cccnc1	none (no result: SKKanGAS inh)
c1ccc(-c2sc3ccccc3c2-c2ccc(OCCN3CCCCC3)cc2)cc1	none (no result: SKKanGAS inh)
CCOc1ccc(NS(=O)(=O)c2ccc(C(=O)NCC(c3ccc(OC)cc3)N3CCCC3)cc2)cc1 (centres undefined)	MPTP inh 85 (no result: CSC inhib) | MPTP counter inactive | MPTP abs DR 9 | MPTP counter DR inactive
CC(CCCC(C)(C)O)NC(=O)c1cc(COc2ccc3ncccc3c2)on1 (centres undefined)	MPTP inh 92, Beta apoptosis 88 | MPTP counter 79
COc1ccc(N2CCN(C(=O)NC3CC(=O)N(c4ccc(OC)cc4)C3)CC2)cc1 (centres undefined)	none
COc1ccc(C(O)Cn2c(=N)n(CCCN(C)C)c3ccccc32)cc1 (centres undefined)	MPTP inh 80 | MPTP counter inactive
Cc1cc(N/N=C/c2ccc(N(C)C)cc2)nc(NCc2ccccc2)n1	MPTP inh 60 | MPTP counter 56
COc1cccc(CC(NC(C)=O)C(=O)NC2CCN(C(=O)c3ccncc3)CC2)c1OC (centres undefined)	none (no result: Beta apoptosis, CSC inhib)
c1ccc(-c2nnc(C(c3ccccc3)c3ccccc3)o2)cc1	none
CCCCC#Cc1ccc(C(=O)NNC(=O)Nc2cc(Cl)cc(Cl)c2)o1	MPTP inh 79 | MPTP counter 77
COc1ccc(S(=O)(=O)N(C)C[C@H]2Oc3ccc(NC(=O)c4ccncc4)cc3C(=O)N([C@H](C)CO)C[C@@H]2C)cc1	none (no result: Beta apoptosis, SKKanGAS inh, CSC inhib)
Cc1ncc([N+](=O)[O-])n1CCOC(=O)Nc1ccc([N+](=O)[O-])cc1	MPTP inh 77 | MPTP counter 71
CC(C)(C)c1ccc(N/N=C(\C#N)S(=O)(=O)C(C)(C)C)cc1	MPTP inh 86 | MPTP counter 86
CC(C)c1ccc(CNn2cnnc2)cc1	none
Cc1cccc(-n2c(C)cc(/C=N\NC(=O)c3ccco3)c2C)c1	none
c1coc(Cn2c(-c3ccco3)nc3ccccc32)c1	MPTP inh 51 | MPTP counter inactive
CCN1C(=O)[C@@H]2[C@@H](c3ccc(-c4ccc5c(c4)OCO5)c(OC)c3)N3CCC[C@@]3(C(=O)OC)[C@@H]2C1=O	none (no result: SKKanGAS inh)
Cc1ccccc1/C=C1\Sc2ccc(C(=O)N3CCN(c4ccccn4)CC3)cc2N(C)C1=O	SKKanGAS inh inconclusive
